Measurements reported in PubChem BioAssay AID1861 (The Scripps Research Institute Molecular Screening Center, 2009).
Among all 290,000 compounds or so, about 3,100 (1.1%) were called active. Only a selection was taken, and actives are over-represented in it overall. Values without a mark were called inactive. Rule as the data show it: active = inhibition above about 16% (passing the limit was not always enough); inactive = the rest.

target: Neuropeptides B/W receptor type 1 (Homo sapiens) (UniProt P48145); assay: GPR7 receptor antagonists, primary screen, cell-based, fluorescence, single concentration (AID 1861); settings: GPR7-expressing cells, fluorescence antagonist assay; at 4.4 µM; hits give high values;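 also: cells stimulated with the agonist NPW; 0% = agonist with vehicle and 100% = vehicle without agonist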
Sequence (P48145 whole entry, looked up): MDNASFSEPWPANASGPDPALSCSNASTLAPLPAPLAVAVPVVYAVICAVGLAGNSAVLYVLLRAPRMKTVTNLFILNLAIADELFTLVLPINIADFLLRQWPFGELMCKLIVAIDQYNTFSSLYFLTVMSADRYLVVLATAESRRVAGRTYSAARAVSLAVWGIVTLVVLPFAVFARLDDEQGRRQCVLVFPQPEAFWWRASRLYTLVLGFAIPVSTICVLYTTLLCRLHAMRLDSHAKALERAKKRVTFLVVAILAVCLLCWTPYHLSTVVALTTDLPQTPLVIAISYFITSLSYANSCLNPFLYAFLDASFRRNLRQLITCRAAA

SMILES	inhibition
COc1cccc(CNc2nc(C(F)(F)F)nc3ccccc23)c1	-8.14%
COc1ccc(-n2nc(C(=O)NCC(=O)N3CCN(c4ccccc4OC)CC3)c3ccccc3c2=O)c(OC)c1	1.21%
CCOc1ccc(Cn2nnc(C(=O)Nc3ccc(OC)cc3OC)c2N)cc1	17.7%
CCN(CC)CCCNC(=O)CCn1nc(-c2ccc(Cl)cc2)ccc1=O	11%
COc1ccc(NS(=O)(=O)c2ccc(NC(=S)NC(=O)CC(C)C)cc2)cc1	24.2% (active)
CCc1ccc(OCC2c3cc(OC)c(OC)cc3CCN2C(C)=O)cc1 (stereo unspecified)	45.6% (active)
Cc1cccc(OCC(=O)NC(=S)Nc2ccccc2N2CCOCC2)c1	-14.9%
Cc1cc(C(=O)NCCc2ccc(Cl)cc2)c(C)o1	-6.42%
CCCCNC(=O)CSc1nc2ccc(NC(=O)CSc3nnc(N)s3)cc2s1	-5.46%
CC(C)[C@H](NC(=O)N1CCn2c1nc1ccccc12)C(=O)NC1CC1	-2.43%
Cc1ccccc1CN1C(=O)c2ccccc2Sc2ccc(C(=O)NCCCN3CCOCC3)cc21	24.2% (active)
COc1ccc(NC(=O)c2cc(-c3ccc(C)cc3)on2)cc1	-12.6%
CCOC(=O)C1=C(C)NC(C)=C(C(=O)OCC)C1c1ccccn1	18.9% (active)
c1ccc2c(c1)CCc1snnc1-2	-15.5%
Cc1ccc(NS(=O)(=O)c2ccc(-c3ccc(=O)[nH]n3)o2)c(C)c1	-0.17%
CC1(C)CC(N2CCN(C(c3ccccc3)c3ccccc3)CC2)=CC(=[N+]2CCCCC2)C1	66% (active)
CCOCCCN1C(=O)C2C(C(=O)Nc3ccc(OCC)cc3)C3C=CC2(O3)C1C(=O)NC1CCCCC1 (stereo unspecified)	-12.8%
O=C(c1cc2ccccc2o1)N1CCN(Cc2ccccc2)CC1	-6.86%
O=C(O)c1ccc(OCC2CCCO2)cc1 (stereo unspecified)	-9.77%
CN(C(=O)CCN1C(=O)/C(=C/c2ccccc2F)SC1=S)C1CCS(=O)(=O)C1 (stereo unspecified)	-4.44%
CC1CCN(S(=O)(=O)c2ccc(S(=O)(=O)NCc3cccnc3)cc2)CC1	-1.72%
Cc1ccc(C(=O)OCC(=O)NC(=O)Cc2ccccc2)c(O)c1	-16.1%
N#CC1=C(SCc2ccc(C#N)cc2)N=C(N)C(c2nc(-c3ccccc3)cs2)C12CCCCC2 (stereo unspecified)	28.4% (active)

SMILES	inhibition
CCOCC(=O)Nc1ncc(S(=O)(=O)c2ccc([N+](=O)[O-])cc2)s1	19.5% (active)
CN(C)CCCN(C(=O)c1ccc(S(=O)(=O)N2CCCCCC2)cc1)c1nc2ccc(Br)cc2s1	28.6% (active)
Cc1cc(Cl)ccc1OCCCC(=O)Nc1cccc(-n2cnnn2)c1	37.4% (active)
O=C(Nc1nc(-c2ccncc2)cs1)C1COc2ccccc2O1 (stereo unspecified)	-9.64%
CCOC(CNC(=O)C1CCN(S(=O)(=O)c2ccc3nc4c(c(C(=O)O)c3c2)CC(C)CC4)CC1)OCC (stereo unspecified)	-21.9%
COC(=O)c1ccccc1NC(=O)CSc1n[nH]c(-c2ccncc2)n1	-2.88%
CN(Cc1ccccc1)c1nc2c(c(=O)[nH]c(=O)n2C)n1CCSc1nc2ccccc2[nH]1	-4.5%
COc1ccc(C2C=C(c3ccc(Br)cc3)Nc3nc(NS(C)(=O)=O)nn32)cc1 (stereo unspecified)	15%
OCCN(Cc1ccccc1)Cc1ccc(Cl)cc1	-3.11%
CN(Cc1ccccc1)C(=O)c1ccc(NC2=NC3CS(=O)(=O)CC3S2)cc1 (stereo unspecified)	-12.5%
COc1ccc(C2(C)NC(=O)N(CC(=O)c3ccc4c(c3)OCO4)C2=O)cc1 (stereo unspecified)	0.08%
O=[N+]([O-])c1ccc(NC(=S)N2CCN(c3ccccn3)CC2)cc1	-5.44%
O=C(N/N=C/c1ccccc1O)C1CCCC1	-6.49%
Cc1cc(C)nc(N/N=C/c2ccc([N+](=O)[O-])o2)n1	-3.49%
Cc1cc(-c2ccc(S(=O)(=O)N3CCc4ccccc4C3)s2)on1	1.59%
CS(=O)(=O)Nc1cccc(C2=NN(S(=O)(=O)c3ccccc3)C(c3cccs3)C2)c1 (stereo unspecified)	30% (active)
Cc1ccccc1CSCCNC(=O)c1ccc(N(C)S(=O)(=O)c2ccccc2)cc1	1.47%
CCc1ccc(NC(=O)c2ccc(Cn3cc([N+](=O)[O-])cn3)cc2)cc1	23.8% (active)
S=C(NCCc1ccccc1)Nc1ccccc1	21.5% (active)
Cc1nonc1NC(=O)c1oc2ccccc2c1C	-9.19%
Cc1ccccc1NC(=O)CCNS(=O)(=O)c1ccc2[nH]c(=O)oc2c1	-12.7%
Cc1ccc(OCC(=O)NC(C)c2ccccc2)c([N+](=O)[O-])n1 (stereo unspecified)	-17%
Cc1ccnc(N2C(=O)c3ccccc3C2Nc2ccc3c(c2)OCCO3)c1 (stereo unspecified)	-8.69%

SMILES	inhibition
CC(=O)Nc1ccc(NC(=O)CS(=O)(=O)c2cn(CC(=O)N3CCCCC3)c3ccccc23)cc1	-0.17%
O=C(COC(=O)c1ccccc1SCC(=O)NC1CCCCC1)NC1CCCCC1	4.41%
CCN1/C(=C\c2ccc3ccccc3[n+]2CC)Sc2cc(C)ccc21	34.1% (active)
COc1ccccc1N(CC(=O)N/N=C(\C)c1ccccc1O)S(=O)(=O)c1ccc(C)cc1	-9.35%
NS(=O)(=O)c1cccc(NC(=O)CSc2nc3ccccc3n2-c2ccccc2)c1	0.27%
CCOc1ccc(S(=O)(=O)Nc2ccc(OC)nc2)cc1	6.88%
Nc1ccn(C2CC(O)C(CO)O2)c(=O)n1 (stereo unspecified)	-7.05%
Fc1ccccc1Cn1cnc(NC(=S)NCCc2ccccc2)n1	10.1%
CN(C)c1ccc(Nc2c3c4c(cccc4n(C)c2=O)C(=O)c2ccccc2-3)cc1	-1.09%
COc1ccc(CN(C)C(=O)Cc2ccsc2)c(OC)c1OC	8.02%
CCN(CC)c1ccc([N+](=O)[O-])cc1C(=O)O	-0.91%
CCCc1ccc(OCC(O)CN2CCN(C(=O)OCC)CC2)cc1 (stereo unspecified)	-0.9%
Oc1ccccc1N1CCN(c2ncnc3sc(-c4ccccc4)cc23)CC1	-12.8%
CCC(C(=O)Nc1ccc(C(C)C)cc1)c1ccccc1 (stereo unspecified)	55.6% (active)
Cc1ccc(NC(=O)C/C(N)=N/O)cc1Cl	-9.83%
Cc1ccc(Nc2nnc(SCC(=O)c3cc4ccccc4o3)s2)cc1C	-6.61%
COc1cccc(NC(=O)c2ccc(Cn3cc([N+](=O)[O-])cn3)o2)c1	-2.16%
CCOCCCNCc1cc(Br)ccc1OCC	10.1%
Cc1cccc(N2CCN(C(=O)COCc3cc(-c4ccc5c(c4)OCO5)on3)CC2)c1C	14%
CCN(CC)CCCNC(=O)c1c(O)c2cc(F)cc3c2n(c1=O)C(C)CC3 (stereo unspecified)	4.5%
CCOC(=O)C1CSC(CC(=O)Nc2ccc(OCC)cc2)C(=O)N1 (stereo unspecified)	31.6% (active)
CCn1ccnc1CN(C)C(=O)c1cc(COc2ccc(-n3cncn3)cc2)on1	-16.5%
Cn1c(=O)c([N+](=O)[O-])c(Oc2ccccc2)c2ccccc21	101% (active)

SMILES	inhibition
C/C(=N\NC(=O)c1cccc([N+](=O)[O-])c1)c1cccnc1	-13.8%
O=C(CSc1nc2cccnc2n1Cc1ccccc1)N1CCc2ccccc21	-12%
CCC1=Nc2cc(C(=O)NCCCN3CCOCC3)ccc2Sc2ccc(Br)cc21	0.03%
COc1ccc(CCNS(=O)(=O)c2cc3c(cc2C)NC(=O)CO3)cc1OC	-11.3%
O=C(Nc1ccc(C2CC2(Cl)Cl)cc1)c1cccc([N+](=O)[O-])c1 (stereo unspecified)	-6.54%
CC1C(=O)Nc2ccccc2N1C(=O)c1c(F)cccc1F (stereo unspecified)	-14.5%
O=C(Cc1ccc(Cl)cc1)NC(=S)Nc1ccccc1O	80.2% (active)
COc1cccc(CNC(=O)C2CCCN(c3ncnc4c3nc3n4CCCCC3)C2)c1 (stereo unspecified)	6.2%
CCc1c(C)nc2c(-c3ccccc3)c(C)nn2c1Nc1ccc(NC(C)=O)cc1	27.4% (active)
Cc1cc(Cl)ccc1OCCCC(=O)NCc1ccccn1	5.1%
COc1cc(OC)c(S(=O)(=O)Nc2ccccc2C(=O)O)cc1S(=O)(=O)Nc1ccccc1C(=O)O	-13.8%
O=C(NCCc1c[nH]c2ccc(Cl)cc12)c1ccc([N+](=O)[O-])cc1	7.45%
COc1ccc(NC(=O)CCCC2CCCCC2)c(OC)c1	14.9%
COc1cc(C2NC(=O)NC(c3ccccc3)=C2C(C)=O)c(Br)cc1OCC(N)=O (stereo unspecified)	-18.1%
CC(=O)c1ccc(NC(=S)NC(=O)CC(C)C)cc1	-3.47%
CCC(=O)Nc1ccc(S(=O)(=O)Nc2c(NC)c3ccccc3oc2=O)cc1	-6.83%
CC1(C)CC(CNCCC(c2ccc(F)cc2)c2ccco2)CCO1 (stereo unspecified)	27.9% (active)
O=C(c1cc(COc2ccc(F)c(F)c2)on1)N1CCOCC1	1.79%
COc1ccc(NC(=O)c2cnc(NS(=O)(=O)c3ccccc3)nc2)cc1	-10.5%
O=C(Cc1cccs1)NCc1cccc(C(F)(F)F)c1	5.08%
COc1ccc(S(=O)(=O)N2CCCCC2)cc1Br	20.2% (active)
Cc1ccc(N2C(=O)C3C4C=CC(CC4)C3C2=O)cc1Cl (stereo unspecified)	-5.89%
